# Compound activity from PubChem.
# In the library only some 2.2% were active in any assay of this set; here they are far more common.
# PfM18AAP inh: blocks P. falciparum M18 aspartyl aminopeptidase. 290,000 compounds, 1.2% hits. inhibition, % at 7.35 µM. recombinant PfM18AAP, H-Glu-NHMec fluorogenic cleavage;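 active = inhibition above the campaign mean inhibition over all tested compounds plus 3 SD, cut at about 28% in these data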;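 note: 0% = plate median of test compound wells and 100% = 2 mM ZnCl2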
# PLCb3 inh: inhibitors of human phospholipase C beta3; Q01970; Purified PLC-beta3, fluorogenic substrate, fluorescence; inhibition, % at 12.2 µM; 370,000 compounds, 0.18% hits; in the data active = inhibition above about 11%;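 note: 0% = median of compound wells on plate and 100% = full blocker control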
# NPR1 activator: GC-A (human) enzyme activation. activation, % at 10 µM. HEK293 GC-A cells, cGMP TR-FRET, EC30 ANP; 0% at EC30 ANP, 100% saturating ANP. 370,000 compounds, 0.14% hits. AID 1671463. P16066; in the data active = activation above about 40%
# GC-B act: GC-B (human) receptor activation; 370,000 compounds, 0.11% hits; activation, % at 10 µM; AID 1920062; P20594; HEK293-GC-B cells, CNP EC30, cGMP TR-FRET; 0% at EC30 CNP, 100% saturating CNP;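 active = activation at 10 µM reaching about 35% in either raw or pattern-adjusted values, limit read from the data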
# Rce1 inh: inhibitors of yeast Ras-converting enzyme; AID 2563; 290,000 compounds, 0.27% hits; calls only; yeast membranes, quenched prenylated peptide cleavage fluorescence;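 active = fall in fluorescence gain of 50% or more versus controls, with final raw signal at or below 3038400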;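 note: plate controls were neutral control wells for no effect and wells lacking membranes for full effect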
# PLCg1 inh: blocks human PLC-gamma1 enzyme activity; AID 720700; 370,000 compounds, 0.84% hits; purified PLC-gamma1, fluorogenic substrate, fluorescence; inhibition, % at 12.2 µM; P19174; in the data active = inhibition above about 9.5%
# * marks the source's active call; other numbers are inactive results; i = inactive; . = no result shown; + = active, no number.
SMILES,PfM18AAP inh,PLCb3 inh,NPR1 activator,GC-B act,Rce1 inh,PLCg1 inh
CC1=C(C(=O)N2CCOCC2)C(c2ccc(O)cc2)NC(=S)N1 (stereo not given),5.0,9.1,32.3,40.9*,i,5.5
COC(=O)[C@H](C(C)C)N1Cc2nnn(CC3CCCCC3)c2-c2ccccc2S1(=O)=O,.,5.0,-0.3,4.0,.,2.9
Cc1cc(/C=N/NC(N)=S)c(O)c(/C=N/NC(N)=S)c1,44.8*,i,2.6,1.4,i,i
O[C@H](COc1ccc(Cl)cc1)CN1CCC(C(O)(c2ccccc2)c2ccccc2)CC1,.,0.0,-12.4,-4.0,.,1.4
CC(C)CNS(=O)(=O)/C=C/c1ccccc1CNC(=O)OC(C)(C)C,.,-2.5,0.6,-1.3,.,0.9
CC(C)c1nn2c(N)c(/C=C3\C=Nc4ccccc43)c(=O)nc2s1,2.1,-13.5,-7.5,-3.7,i,-8.7
Cc1cc(C)c(C)c(OCC(=O)NCC2CCCO2)c1 (stereo not given),-0.3,3.8,-0.4,5.0,i,12.1*
COc1ccc(CCn2c(N)c(C(=O)NCc3ccco3)c3nc4ccccc4nc32)cc1,12.9,i,1.2,2.8,i,i
COc1ccc(C(=O)COC(=O)CCc2ccccc2)cc1,29.6*,-12.2,-0.3,2.9,i,-1.1
Cc1[nH]c(=S)c(C#N)c(-c2ccccc2)c1C(=O)Nc1ccccc1,28.4*,-23.1,2.8,1.9,i,-13.8
O=c1[nH][nH]c(-c2ccccc2O)c1C(C[N+](=O)[O-])c1ccccc1 (stereo not given),21.4,-7.8,-2.2,8.0,i,-10.8
O=C(NCCc1c[nH]c2ccccc12)OCCSS(=O)(=O)O,-3.4,-4.5,0.3,1.7,+,2.6
COc1cc(-c2cc(-c3ccc(O)cc3)nc(N)c2C#N)ccc1O,-7.6,-297.7,0.7,2.4,+,-277.6
COc1ccc(CC(=O)NC(=S)NNC(=O)COc2c(C)cccc2C)cc1,46.8*,-4.7,-0.4,-0.5,i,-3.0
COc1ccc(S(=O)(=O)N2CCCCCC2)cc1NC(=O)CN1C(=O)CNC1=O,.,9.4,-0.1,4.2,.,11.2*
N/C(Cc1ccc([N+](=O)[O-])cc1)=N\OC(=O)c1ccc2ccccc2c1,2.4,0.7,-0.7,-5.2,+,-1.4
CC(=O)c1c(N)nc2n(c1=O)CCCCC2,6.0,1.4,-1.1,112.3*,i,-3.3
O=S1(=O)c2c(cccc2N2CCSCC2)Oc2ccccc2CN1Cc1cn(Cc2ccc(Cl)cc2)nn1,.,-10.8,0.7,0.4,.,-11.4
NC(=S)N/N=C1\CC(c2ccc3c(c2)OCCO3)Oc2ccc(F)cc21 (stereo not given),-4.0,-10.5,32.0,41.7*,i,-1.3
COc1ccc(CC(=O)NC2CCCCN(Cc3ccc(Cl)cc3)C2=O)cc1OC (stereo not given),.,3.3,0.3,2.5,.,5.6
CCCC1CCC2(CC1)CCC2OC(=S)Nc1ccccc1C(F)(F)F (stereo not given),.,0.5,1.3,1.9,.,0.1
O=C(C[n+]1cc2ccccc2c2ccccc21)c1ccccc1,-2.2,-16.6,0.6,-4.2,+,-13.7
CCCC(=O)N1CCC[C@]2(CC[C@H](CCC(=O)OCC)O2)C1,.,3.4,1.7,5.2,.,0.6
CS(=O)(=O)N1CCN(C(=O)c2ccncc2)CC1,-1.8,3.3,0.8,-2.2,i,2.1
COc1ccc2c(CCN3C(=O)c4ccccc4C3=O)c(-c3c(CCN4C(=O)c5ccccc5C4=O)c4ccccc4n3C(=O)OC(C)(C)C)[nH]c2c1,.,-4.5,-0.3,-4.1,.,-2.9
CCN(c1ccccc1)S(=O)(=O)c1ccc(OCc2c(C)noc2C)cc1,-11.0,2.3,-4.5,-10.4,i,1.9
COc1ccc(-c2ccc(-c3nnc(-c4cc(OC)ccc4OC)o3)cc2)cc1,-1.1,-32.8,2.4,-1.0,+,-24.0
CCCCOc1ccc(-c2cc(C(F)(F)F)c(C#N)c(SCC(=O)O)n2)cc1,-2.9,-24.6,5.9,-2.2,+,-21.8
